APEX1 inh: APE1 (human) endonuclease inhibition; 0.35% of 350,000 active; P27695; Potency, µM (top dose mostly 65.8 µM), for inactives: top-dose activity change, negative = inhibition, most hits filed as inhibitors; AID 2517; recombinant APE1, TAMRA/BHQ-2 abasic DNA cleavage fluorescence;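 also: potency is read from the fitted curve at half-maximal effect; plate controls were vehicle for no effect and reference inhibitor for full effect; nearly all actives have a fitted effect of over 55% in size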
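Kinetic fluorescence read (525 ex/598 em nm, three reads 60 s apart) of AP-site incision; signal = third minus first read. Enzyme 0.75 nM, dual-labelled THF duplex 50 nM, compound preincubation 15 min RT.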
TDP1 block: TDP1 (human) enzyme inhibition; recombinant TDP1, AlphaScreen DNA substrate cleavage; Q9NUW8; Potency, µM (series often up to 130 µM), inactives show at the highest dose activity change, negative = inhibition, usual class: inhibitors; 0.28% of 350,000 active; also: potency is read from the fitted curve at half-maximal effect; % is scaled to controls: 0 for no effect and ±100 for the full control effect; nearly all actives have a fitted effect of over 40% in size
Target sequence (Q9NUW8 whole entry, looked up): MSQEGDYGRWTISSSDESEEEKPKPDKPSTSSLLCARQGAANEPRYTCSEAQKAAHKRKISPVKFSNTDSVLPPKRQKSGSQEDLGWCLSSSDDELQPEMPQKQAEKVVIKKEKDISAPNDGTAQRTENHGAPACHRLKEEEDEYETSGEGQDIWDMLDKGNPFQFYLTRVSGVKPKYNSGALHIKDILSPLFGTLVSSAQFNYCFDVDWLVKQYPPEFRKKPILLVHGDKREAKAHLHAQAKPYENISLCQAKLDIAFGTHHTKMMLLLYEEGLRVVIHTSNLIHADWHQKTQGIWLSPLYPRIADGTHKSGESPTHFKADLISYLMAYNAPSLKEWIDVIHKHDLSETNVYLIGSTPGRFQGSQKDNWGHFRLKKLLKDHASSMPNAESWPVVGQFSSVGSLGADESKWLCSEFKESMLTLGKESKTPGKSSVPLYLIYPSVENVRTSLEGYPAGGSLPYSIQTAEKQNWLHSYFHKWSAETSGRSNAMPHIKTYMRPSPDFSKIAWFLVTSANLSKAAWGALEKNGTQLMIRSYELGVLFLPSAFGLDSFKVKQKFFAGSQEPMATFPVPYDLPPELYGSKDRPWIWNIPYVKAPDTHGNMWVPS
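AlphaScreen read-out: signal falls as enzyme removes the 3' tyrosine-FITC from a 5'-biotinylated DNA oligo (15 nM, 5 min, RT). Enzyme was E. coli-made recombinant Tdp1 at 1 nM, exposed to compound for 15 min beforehand; beads 10 ug/ml, 10 min.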
Tb PFK block: T. brucei PFK enzyme inhibition; T. brucei PFK, ADP-Glo luminescence; O15648; Potency, µM (titrated, usually from 57.5 µM), for inactives: top-dose activity, negative = inhibition, most hits filed as inhibitors; 0.17% of 330,000 active;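 also: potency is read from the fitted curve at half-maximal effect; 0% = uninhibited 1x PFK enzyme wells and -100% = no-enzyme wells; nearly all actives have a fitted effect of over 60% in size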
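Activity is normalized to no-enzyme wells (full inhibition) and 1.25 nM enzyme wells (no inhibition). Reaction: 0.5 mM F6P, 0.1 mM ATP, 45 min RT, ADP-Glo luminescence; concentration-response curves fitted and classed by quality.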
FEN1 inh-1: blocks human flap endonuclease 1. 0.35% of 390,000 active. Potency, µM (series often up to 114 µM), inactives show at the top dose activity change, negative = inhibition, actives largely listed as inhibitors. Recombinant FEN1 flap cleavage, fluorescence, 15 min. AID 588795; also: potency is read from the fitted curve at half-maximal effect; % is scaled to controls: 0 for no effect and ±100 for the full control effect; nearly all actives have a fitted effect of over 65% in size
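Read-out was taken twice, immediately and after 15 min, following addition of 50 nM substrate to 10 nM FEN1 that had sat with test compound for 15 min at room temperature. Curves came from a four-parameter Hill model.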
PI4K2A inh: PI4K2A (human) kinase inhibition; purified PI4K2A, ADP-Glo luminescence, 1 h; stronger effect = lower value; activity change, negative = inhibition, % at 76.9 µM; 0.13% of 420,000 active; AID 1346378; in the data active = activity change below about -50%; inconclusive = mostly about -30% to -49%;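 also: -100% = wells without enzyme as full effect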
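PI4K2A activity was measured by ADP-Glo luminescence: enzyme (4 ug/mL stock) and phosphatidylinositol (1.2 mM stock) in Tris pH 7.5/MgCl2/EGTA/Triton X-100 buffer were reacted with ATP (300 microM stock) for one hour at ambient temperature.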
Tb PGK inh: blocks T. brucei phosphoglycerate kinase. PGK/GAPDH coupled, Kinase-Glo luminescence, 60 min. P07378. AID 602233. Potency, µM (top dose mostly 57.5 µM), without a hit: top-dose activity change, negative = inhibition, actives largely listed as inhibitors. 0.043% of 380,000 active; also: potency is read from the fitted curve at half-maximal effect; % is scaled to controls: 0 for no effect and ±100 for the full control effect; nearly all actives have a fitted effect of over 60% in size
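Recombinant glycosomal PGK reaction used 1,3-bisphosphoglycerate generated in-well by GAPDH (100nM final) in 100mM TEA pH 7.6, 5mM MgCl2, 0.01% Tween-20. After 60 minutes at room temperature, ATP was read by Kinase-Glo Plus luminescence end-point.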
FEN1 inh-2: FEN1 inhibition, cherry-pick retest | Potency, µM, usual class: inhibitors | shares compounds with FEN1 inh-1 | AID 720498 | 79% of 880 active | FEN1 flap cleavage, TAMRA/BHQ2 fluorogenic DNA substrate; also: potency is read from the fitted curve at half-maximal effect; nearly all actives have a fitted effect of over 60% in size
An asterisk follows results filed as active; i = inactive; ? = inconclusive; . = no result shown; [ ] = dose if it differs, or a comment. This is a sample that favours compounds with a hit; in the whole collection about 0.8% have one here. Unless noted, calls follow the shape of the dose curve; as a rule, active = well fitted curve in the direction sought with a large enough effect; inconclusive = small, poorly fitted or top-dose-only effect, or another doubt; inactive = no such curve, though single readings can be large; an effect the other way counts as inactive or inconclusive.

SMILES | APEX1 inh | TDP1 block | Tb PFK block | FEN1 inh-1 | PI4K2A inh | Tb PGK inh | FEN1 inh-2
COc1cc(/C=C2\SC(=Nc3ccc(Cl)c(C(=O)O)c3)NC2=O)c(Br)c(Br)c1O | ? | 8.91µM* | 0.7% | 25.1µM* | -2.5 | -10.1% | 37.9*
COc1ccc(-c2oc3ncnc(NCCCN(C)C)c3c2-c2ccc(OC)cc2)cc1 | -14.7% | . | -3.3% | ? | 3.4 | -9.5% | ?
CC[n+]1c(/C=C/Nc2ccccc2)sc2ccccc21 | -6.5% | 7.1% | 0.2% | -9.3% | -4.1 | -5.8% | .
Cn1c(N)c(C(=O)CSc2nnc(-c3c[nH]c4ccccc34)n2C2CC2)c(=O)[nH]c1=O | ? | -11.4% | -5.4% | 20µM* | -2.7 | -17.0% | 42.6*
COc1cc(/C=C/C=C2/CC/C(=C/C=C/c3ccc(O)c(OC)c3)C2=O)ccc1O | . | . | . | 39.8µM* | ? | ? | 42.6*
Cc1cc(C)c2nc3nc(C)c(C)cc3c(N)c2c1 | -4.6% | 7.1% | 0.1% | 44.7µM* | -5.8 | 2.9% | 23.9*
CCOC(=O)c1cc(=O)c2c(OCC(COc3cccc4oc(C(=O)OCC)cc(=O)c34)OC(=O)[C@@H](N)CCCCN)cccc2o1 | . | . | . | . | -3.5 | . | .
COc1cc(/C=N/NC(=O)c2cccc(C(=O)N/N=C/c3ccc(O)c(OC)c3)n2)ccc1O | -34.4% | . | 8.6% | ? | -1.6 | -8.5% | 1.35*
CC(=O)Nc1sc2c(c1-c1nc3ccccc3s1)CCN(C(C)C)CC2 | . | . | . | . | -4.1 | . | 23.9*
O=C(O)c1cc(NC(=O)c2ccc([N+](=O)[O-])cc2)cc(NC(=O)c2ccc([N+](=O)[O-])cc2)c1 | -9.4% | . | -2.2% | ? | 3.4 | -7.3% | ?
O=C(Nc1ccc2nc(-c3ccc4nc[nH]c4c3)[nH]c2c1)c1cccs1 | ? | -9.3% | 23.3% | 44.7µM* | 2.1 | i | ?
O=C(O)Cc1ccc(N=Nc2c(O)c(C(=O)O)cc3ccccc23)cc1 | ? | 1.3% | -1.0% | 50.1µM* | -6.3 | ? | 67.5*
Cc1ccc(C)c(N2C(=N)S/C(=C\c3ccc(-c4ccccc4C(=O)O)o3)C2=O)c1 | ? | . | 2.8% | -13.8% | -21.7 | 0.4% | .
COc1ccc(NC(=O)CN2C(=O)N/C(=C\c3cccn3-c3ccc(C(=O)NC#N)cc3)C2=O)cc1 | . | . | . | . | . | . | 42.6*
Cc1ccc(O)c(NC(=O)c2noc3c2CCCC3)c1 | . | 0.0% | . | -6.7% | -11.7 | i | .
CN(C)/C=C1\SC(=S)N(c2ccc(F)cc2)C1=O | 0.3% | -4.3% | -10.2% | -1.4% | 2.5 | -4.1% | .
CN(C)c1ccc(C=C2SC(=S)NC2=O)cc1 | . | . | . | -34.2% | 0.8 | -13.7% | ?
CCOC(=O)C1=C(O)C(=O)C(C(=O)OCC)C1 (configuration not stated) | . | . | . | 4.47µM* | -18.4 | -3.8% | 8.49*
C#CCOCCOCCOCCNc1nc(N2CCN(C(=O)CCCCCCCCCCNC(=O)[C@@H](CCC(=O)O)n3cc(CCCCCN)nn3)CC2)nc(N2CCN(C(=O)CCCCCCCCCCNC(=O)[C@@H](CCC(=O)O)n3cc(CCCCCN)nn3)CC2)n1 | 36.2% | 1.2% | -14.6% | -2.7% | -1.9 | -7.1% | .
Cc1ccc(NC(=O)C2CCN(c3nnc(-n4cccc4)s3)CC2)c(C)c1 | . | . | . | . | -8.9 | . | .
O=C(O)c1ccc(S(=O)(=O)/N=C2\C=C(Nc3ccccc3F)C(=O)c3ccccc32)cc1 | 17.1% | 12.3% | 4.5% | 44.7µM* | ? | ? | ?
Cc1ccc(-n2nc(-c3ccco3)cc2C(=O)O)c(C)c1 | ? | . | -24.2% | -5.1% | -6.0 | -16.8% | 37.9*
c1ccc2c(c1)-c1cccc3cncc-2c13 | . | . | . | ? | 1.5 | 6.6% | ?
CC(C)Nc1nc(-c2ccccc2)nc(-n2ccnc2)n1 | -1.1% | 7.8% | -6.7% | -9.9% | 7.7 | 3.8% | .
OCCCNc1c2ccccc2nc2ccccc12 | 16.8µM* | . | -0.6% | 22.4µM* | 1.2 | i | 21.3*
SMILES | APEX1 inh | TDP1 block | Tb PFK block | FEN1 inh-1 | PI4K2A inh | Tb PGK inh | FEN1 inh-2
CC1CCN(CCCNC(=O)c2cc3c(Cl)nc4ccccc4c3s2)CC1 | -10.2% | 0.0% | 3.2% | ? | -8.3 | . | ?
CCC1c2ccccc2C(=O)C1C(N)=O (configuration not stated) | . | . | . | 0.7% | 13.9 | i | .
CN(C)/C=C1\SC(=S)N(c2ccc(Br)cc2)C1=O | 28.2µM* | 4.3% | -3.1% | ? | -5.3 | 0.8% | 33.8*
Oc1cccc(Nc2c3ccccc3nc3ccccc23)c1 | 27.8% | . | 13.9% | ? | 1.8 | -1.6% | .
CN1\C(=C/C=C/C=C/C=[N+](C)C)C(C)(C)c2ccccc21 | ? | 10.3% | -19.8% | 89.1µM* | -19.3 | ? | 84.9*
CCN(CC)Cc1cc(Nc2c3ccccc3nc3c4ccccc4n(C)c23)cc(CN(CC)CC)c1O | . | . | . | 28.2µM* | 1.5 | 7.1% | 19*
COc1cc(OC)cc(-c2csc(N3CCC(C(N)=O)CC3)n2)c1 | . | . | . | . | 8.5 | . | .
Cn1cncc1CNc1ncnc2ccc(-c3ccc4c(c3)OCO4)cc12 | . | 4.7% | . | . | . | . | ?
Cc1cccc(NC(=O)CN2C(=O)N/C(=C\c3ccccc3OCc3ccc(C(=O)O)cc3)C2=O)c1 | 76.8% | . | 2.9% | ? | -0.5 | -7.4% | 75.7*
Nc1nccnc1C(=O)OCC(=O)Nc1ccc2[nH]c(=O)[nH]c2c1 | -0.7% | -13.3%[0.505 µM] | ? | ? | -4.6 | -7.9% | ?
CC[n+]1ccccc1/C=C1\Sc2ccc(C)cc2N1C | -0.8% | . | -5.0% | 4.3% | -4.4 | i | .
Cc1cc(C(=O)N/N=C/c2c3ccccc3cc3ccccc23)n[nH]1 | 12.1%[12.4 µM] | 5.6% | -0.1% | -15.5% | -1.6 | -2.5% | .
CC(=O)Nc1ccc(C=NNc2ccc(S(=O)(=O)Nc3ccccc3C(=O)O)cc2[N+](=O)[O-])cc1 | -4.1% | -3.4% | 11.2% | 50.1µM* | -3.0 | -9.3% | 84.9*
COc1ccccc1N1C(=O)c2ccccc2C1=O | . | -0.1% | . | . | . | . | .
O=C(NCC1CN(c2ccc(N3CCOCC3=O)cc2)C(=O)O1)c1ccc(Cl)s1 (configuration not stated) | . | . | . | . | -0.7 | . | .

Bioassay records: PubChem BioAssay, National Center for Advancing Translational Sciences (NCATS)
